Results filed as inconclusive are left out. The source made the active and inactive calls. Calls come from the whole dose curve; as a rule, active = well fitted cell-killing curve with a large enough effect; inconclusive = small, poorly fitted or top-dose-only effect, or effect the other way; inactive = no such curve, though single readings can be large or run the other way. Residues, ends and D or L forms follow the SMILES beside them. *: point of attachment. Cbz = O=C(OCc1ccccc1)*
Key:
[1] = Quantitative High-Throughput drug screen in 47 multiple myeloma cell lines against the NCATS MIPE library collection: KMS11_JCRBsus cell viability assay (AID 1919873); note: nearly all actives have a fitted effect of over 50% in size
How it was run: (§1)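 Myeloma cells (500/well) treated with MIPE 4.0 compounds for 48 h at 37 °C, 5% CO2. Viability read as ATP via CellTiter-Glo luminescence after 5 min at RT; DMSO-only wells = 100%, media-only = 0% viability.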

[2] = Quantitative High-Throughput drug screen in 47 multiple myeloma cell lines against the NCATS MIPE library collection: KMS28BM_JCRB cell viability assay (AID 1919874); note: nearly all actives have a fitted effect of over 35% in size
How it was run: as §1
Potency is the fitted concentration of half-maximal effect.

Question: With COc1cc(O)c2c(c1)C1OC1C[C@H](O)[C@H](O)C(=O)C=CC[C@H](C)OC2=O (some centres not stated) as the molecule, how does the Potency [1] read?
Answer: 2.35 µM (active)

Question: And the Potency [2]?
Answer: 3.72 µM (active)

Question: Which results are given for CN(C)CCN1C(=O)c2cccc3cc(N)cc(c23)C1=O?
Answer: Potency [1]: 16.6 µM (active); Potency [2]: 16.6 µM (active)

Question: Which results are given for CN(C)c1ccc(C(=O)NCCCCCCC(=O)NO)cc1?
Answer: Potency [1]: 0.743 µM (active); Potency [2]: 0.526 µM (active)

Question: Which results are given for CCCCCCCCc1ccc(CCC(N)(CO)CO)cc1?
Answer: Potency [1]: 7.43 µM (active); Potency [2]: 7.43 µM (active)

Question: For C=C1CCC2[C@](C)(CO)C(O)CC[C@]2(C)C1CC=C1C(=O)OCC1O (some centres not stated), which Potency [1] is on record?
Answer: inactive

Question: What about the Potency [2] of the same molecule?
Answer: inactive

Question: For Cc1ncc(-c2ccnc(Nc3ccc(S(C)(=O)=O)cc3)n2)n1C(C)C, which Potency [1] is on record?
Answer: 2.09 µM (active)

Question: And the Potency [2]?
Answer: 4.69 µM (active)

Question: Which Potency [1] does the source give for CCN(C(=O)c1c(O)c2c(Cl)cccc2n(C)c1=O)c1ccccc1 here?
Answer: inactive

Question: What about the Potency [2] of the same molecule?
Answer: inactive

Question: For Oc1ccc([C@@H]2Oc3ccc(O)cc3[C@@H]3CCC[C@@H]32)cc1, which Potency [1] is on record?
Answer: 7.43 µM (active)

Question: And the Potency [2]?
Answer: 14.8 µM (active)

Question: Which Potency [1] does the source give for Nc1ccc(C(=O)Nc2cccc(-c3nc(N4CCOCC4)c4oc5ncccc5c4n3)c2)cn1 here?
Answer: 6.62 µM (active)

Question: What about the Potency [2] of the same molecule?
Answer: 26.4 µM (active)

Question: Which results are given for CC(C=CC(=O)NO)=C[C@@H](C)C(=O)c1ccc(N(C)C)cc1?
Answer: Potency [1]: 0.235 µM (active); Potency [2]: 0.187 µM (active)

Question: For CC(C=CC1=C(C)CCCC1(C)C)=CC=CC(C)=CC(=O)Nc1ccc(O)cc1, which Potency [1] is on record?
Answer: 19.1 µM (active)

Question: And the Potency [2]?
Answer: 17.1 µM (active)

Question: For Cc1cnc(NC(=O)Nc2cc(Br)c(C)cc2OC[C@@H]2CNCCO2)cn1, which Potency [1] is on record?
Answer: 5.26 µM (active)

Question: And the Potency [2]?
Answer: 14.8 µM (active)

Question: For NC(=O)N1CCC(CC(=O)N2CCC([C@H]3c4ncc(Br)cc4CCc4cc(Cl)cc(Br)c43)CC2)CC1, which Potency [1] is on record?
Answer: 10.5 µM (active)

Question: What about the Potency [2] of the same molecule?
Answer: 20.9 µM (active)

Question: For C[C@H]1COc2c(N3CCN(C)CC3)c(F)cc3c(=O)c(C(=O)O)cn1c23, which Potency [1] is on record?
Answer: inactive

Question: What about the Potency [2] of the same molecule?
Answer: inactive

Question: Which Potency [1] does the source give for Cc1ccc2nc(NCCN)c3ncc(C)n3c2c1 here?
Answer: 3.72 µM (active)

Question: What about the Potency [2] of the same molecule?
Answer: 6.62 µM (active)

Question: For CCOC(=O)[C@H](CCc1ccccc1)N[C@@H](C)C(=O)N1[C@@H](C(=O)O)C[C@H]2CCC[C@@H]21, which Potency [1] is on record?
Answer: 6.62 µM (active)

Question: And the Potency [2]?
Answer: 5.9 µM (active)

Question: With CC(=O)N1CCN(c2ccc(OCc3nn(C)c(C)c3-c3cccc4c(CCCOc5cccc6ccccc56)c(C(=O)O)n(Cc5cccnc5)c34)cc2)CC1 as the molecule, how does the Potency [1] read?
Answer: 0.105 µM (active)

Question: And the Potency [2]?
Answer: 0.0235 µM (active)

Question: For O=C1NC(=O)C(=Cc2ccc3nccc(-c4ccncc4)c3c2)S1, which Potency [1] is on record?
Answer: 0.0662 µM (active)

Question: And the Potency [2]?
Answer: 0.372 µM (active)

Question: What does the source list for CCCNS(=O)(=O)Nc1ncnc(OCCOc2ncc(Br)cn2)c1-c1ccc(Br)cc1?
Answer: Potency [1]: inactive; Potency [2]: inactive

Question: With CC(Cc1ccc(O)c(O)c1)(NN)C(=O)O (configuration not stated) as the molecule, how does the Potency [1] read?
Answer: 26.4 µM (active)

Question: And the Potency [2]?
Answer: inactive

Question: What does the source list for C[C@@H](NCc1cc2ccccc2[nH]1)c1cccc2ccccc12?
Answer: Potency [1]: inactive; Potency [2]: inactive

Question: Which Potency [1] does the source give for COc1cccc2c1C(=O)c1c(O)c3c(c(O)c1C2=O)C[C@@](O)(C(=O)CO)C[C@@H]3O[C@H]1C[C@H](N)[C@@H](O)[C@H](C)O1 here?
Answer: 0.935 µM (active)

Question: And the Potency [2]?
Answer: 0.418 µM (active)

Question: Which results are given for C[C@@H](Oc1ccc2[nH]nc(C=Cc3cnn(CCO)c3)c2c1)c1c(Cl)cncc1Cl?
Answer: Potency [1]: 0.148 µM (active); Potency [2]: 1.18 µM (active)

Question: Which Potency [1] does the source give for COc1cc(C(=O)NC2CCN(C)CC2)ccc1Nc1ncc2c(n1)N(C1CCCC1)CCC(=O)N2C(C)C here?
Answer: 20.9 µM (active)

Question: What about the Potency [2] of the same molecule?
Answer: 14.8 µM (active)

Question: For COc1cc(C)c(Sc2cnc(NC(=O)c3ccc(CNC(C)C(C)(C)C)cc3)s2)cc1C(=O)N1CCN(C(C)=O)CC1 (configuration not stated), which Potency [1] is on record?
Answer: 5.9 µM (active)

Question: What about the Potency [2] of the same molecule?
Answer: 13.2 µM (active)

Question: With Cn1cnc2c(F)c(Nc3ccc(Br)cc3F)c(C(=O)NOCCO)cc21 as the molecule, how does the Potency [1] read?
Answer: inactive

Question: What about the Potency [2] of the same molecule?
Answer: inactive

Question: With CC(C)N(CC[C@H](c1ccccc1)c1cc(CO)ccc1O)C(C)C as the molecule, how does the Potency [1] read?
Answer: inactive

Question: And the Potency [2]?
Answer: 1.05 µM (active)

Question: What does the source list for COc1cccc2c1C(=O)c1c(O)c3c(c(O)c1C2=O)C[C@@](O)(C(=O)CO)C[C@@H]3O[C@H]1C[C@H](N)[C@H](OC2CCCCO2)[C@H](C)O1 (some centres not stated)?
Answer: Potency [1]: 2.64 µM (active); Potency [2]: 1.66 µM (active)

Question: With CCc1cnn2c(NCc3ccc[n+]([O-])c3)cc(N3CCCC[C@@H]3CCO)nc12 as the molecule, how does the Potency [1] read?
Answer: 0.0209 µM (active)

Question: What about the Potency [2] of the same molecule?
Answer: 0.0296 µM (active)

Question: Which Potency [1] does the source give for CON=C(C(=O)N[C@@H]1C(=O)N2C(C(=O)O)=C(CSC(=O)c3ccco3)CS[C@H]12)c1csc(N)n1 here?
Answer: inactive

Question: And the Potency [2]?
Answer: inactive

Question: What does the source list for O=C(Nc1cc2cc[nH]c2cn1)c1ccccc1?
Answer: Potency [1]: 11.8 µM (active); Potency [2]: 5.26 µM (active)

Question: Which results are given for CC(C)C[C@@H](C=O)NC(=O)[C@H](CC(C)C)NC(=O)[C@H](CC(C)C)NC(=O)OCc1ccccc1 (Cbz-Leu-Leu-Leu-aldehyde)?
Answer: Potency [1]: 0.264 µM (active); Potency [2]: 0.235 µM (active)

Question: For O=[N+]([O-])c1cn2c(n1)OC[C@@H](OCc1ccc(OC(F)(F)F)cc1)C2, which Potency [1] is on record?
Answer: inactive

Question: And the Potency [2]?
Answer: inactive

Question: What does the source list for NC(=NCCCCCCN=C(N)N=C(N)Nc1ccc(Cl)cc1)N=C(N)Nc1ccc(Cl)cc1?
Answer: Potency [1]: 14.8 µM (active); Potency [2]: 18.7 µM (active)

Question: For CN[C@@H]1C[C@H]2O[C@@](C)([C@H]1OC)n1c3ccccc3c3c4c(c5c6ccccc6n2c5c31)C(=O)N[C@H]4O, which Potency [1] is on record?
Answer: 0.264 µM (active)

Question: And the Potency [2]?
Answer: 0.469 µM (active)

Question: With CCN(CC)CCNC(=O)c1c(C)[nH]c(C=C2C(=O)Nc3ccc(F)cc32)c1C as the molecule, how does the Potency [1] read?
Answer: 1.52 µM (active)

Question: And the Potency [2]?
Answer: 5.4 µM (active)

Question: What does the source list for CCCc1nc(C(C)(C)O)c(C(=O)O)n1Cc1ccc(-c2ccccc2-c2nn[nH]n2)cc1?
Answer: Potency [1]: inactive; Potency [2]: inactive

Question: Which Potency [1] does the source give for O=C1c2cccc(O)c2C(=O)c2c(O)cc(CO)cc21 here?
Answer: inactive

Question: And the Potency [2]?
Answer: inactive

Question: Which Potency [1] does the source give for C=CCNC1=C2C[C@@H](C)C[C@H](OC)[C@@H](O)[C@@H](C)C=C(C)[C@H](OC(N)=O)[C@@H](OC)C=CC=C(C)C(=O)NC(=CC1=O)C2=O here?
Answer: 0.059 µM (active)

Question: What about the Potency [2] of the same molecule?
Answer: 0.662 µM (active)

Question: What does the source list for CCn1c(=O)c2c(nc(C=Cc3ccc(OC)c(OC)c3)n2C)n(CC)c1=O?
Answer: Potency [1]: inactive; Potency [2]: inactive

Question: For CON=C(C(=O)N[C@@H]1C(=O)N2C(C(=O)O)=C(Cn3ccc(=N)n3CCO)CS[C@H]12)c1csc(N)n1, which Potency [1] is on record?
Answer: inactive

Question: What about the Potency [2] of the same molecule?
Answer: inactive

Question: For C#C[C@]1(O)CC[C@@H]2[C@@H]3CCc4cc(O)ccc4[C@H]3CC[C@@]21C, which Potency [1] is on record?
Answer: 10.5 µM (active)

Question: What about the Potency [2] of the same molecule?
Answer: 4.69 µM (active)

Question: For COC(=O)C=CC(=O)OC, which Potency [1] is on record?
Answer: inactive

Question: What about the Potency [2] of the same molecule?
Answer: inactive

Question: Which Potency [1] does the source give for C[C@H](NCc1ccc2c(c1)nc(NC(=O)c1ccc(-c3cn[nH]c3)s1)n2CCc1ccccc1)C(C)(C)C here?
Answer: 0.59 µM (active)

Question: And the Potency [2]?
Answer: 0.833 µM (active)

Question: For CC(C)(O)[C@H]1CC[C@@](C)([C@H]2[C@@H](O)C[C@@]3(C)[C@@H]4C[C@H](O[C@@H]5O[C@H](CO)[C@@H](O)[C@H](O)[C@@H]5O)[C@H]5C(C)(C)[C@@H](O[C@@H]6OC[C@@H](O)[C@H](O)[C@@H]6O)CC[C@@]56C[C@@]46CC[C@]23C)O1, which Potency [1] is on record?
Answer: inactive

Question: And the Potency [2]?
Answer: inactive

Question: With CC(C)c1cnn2c(NCc3ccccc3)cc(NCCCCCCN)nc12 as the molecule, how does the Potency [1] read?
Answer: 26.4 µM (active)

Question: What about the Potency [2] of the same molecule?
Answer: 20.9 µM (active)
